Assays:
Format in all cases: functional
[1] = target: Solute carrier family 2, facilitated glucose transporter member 1 (Homo sapiens) (UniProt P11166); assay: ST_JUDE_LEISH: Cytotoxicity at 2uM final concentration against transgenic Leishmania Mexicana promastigotes LmGLUT1 that are glucose transport deficient and complemented with the human glucose transporter GLUT1. Activity is measured by DNA content using SYBR green in vitro
[2] = target: Hexose transporter 1 (Plasmodium falciparum) (UniProt O97467); assay: ST_JUDE_LEISH: Cytotoxicity at 2uM final concentration against transgenic Leishmania Mexicana promastigotes LmPfHT that are glucose transport deficient and complemented with the Plasmodium falciparum hexose transporter. Activity is measured by DNA content using SYBR green in vitro
[3] = target: Glucose transporter (Leishmania mexicana) (UniProt O61059); assay: ST_JUDE_LEISH: Cytotoxicity at 2uM final concentration against transgenic Leishmania Mexicana promastigotes LmGT2 that are glucose transport deficient and complemented with the L. Mexicana glucose transporter 2. Activity is measured by DNA content using SYBR green in vitro

Solute carrier family 2, facilitated glucose transporter member 1 (Homo sapiens), sequence (P11166 whole entry): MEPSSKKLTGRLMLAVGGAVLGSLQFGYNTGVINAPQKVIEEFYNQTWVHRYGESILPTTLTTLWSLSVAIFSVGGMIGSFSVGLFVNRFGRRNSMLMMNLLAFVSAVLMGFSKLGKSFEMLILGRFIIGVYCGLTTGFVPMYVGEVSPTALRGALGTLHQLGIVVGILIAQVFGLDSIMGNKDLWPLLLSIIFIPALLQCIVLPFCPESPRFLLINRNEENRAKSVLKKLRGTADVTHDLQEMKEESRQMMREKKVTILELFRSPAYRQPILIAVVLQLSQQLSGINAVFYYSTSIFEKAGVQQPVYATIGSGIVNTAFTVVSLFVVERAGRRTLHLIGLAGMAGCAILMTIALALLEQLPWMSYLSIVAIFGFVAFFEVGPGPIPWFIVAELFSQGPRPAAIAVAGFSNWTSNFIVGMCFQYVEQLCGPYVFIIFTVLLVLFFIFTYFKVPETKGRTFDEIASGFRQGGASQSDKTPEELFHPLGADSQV

SMILES	inhibition [1] [%]	inhibition [2] [%]	inhibition [3] [%]
O=C(NCc1cccs1)[C@H](Cc1ccccc1)Nc1ccnc(NCCc2ccc(F)cc2)n1	11.2	9.62	9.52
CCOc1cc(C)ccc1C1CCN(CCCCNC(=O)c2nc(-c3ccc(C(F)(F)F)cc3)[nH]c2C)CC1	1.65	0.72	-0.05
Cc1cc(N2Cc3ccccc3C2)nc(Nc2cccc(C#N)c2)n1	4.07	4.04	2.59
COc1ccc(Cl)cc1N1CCN(CCCNC(=O)c2ccc(-c3nc4cc(Cl)c(C)cc4[nH]3)c(F)c2)CC1	1.96	0.19	0.07
Cc1cccc2nc(-c3ccc(-c4ccc(CN5CCCC(N)C5)cc4)cc3)[nH]c12 (stereo not drawn)	8.17	11	2.6
COc1ccc2ncc(F)c(CCN3CCC(NCc4ccc5c(c4)CCO5)CC3)c2n1	16.7	21.4	20.6
Cc1oc(-c2ccc(Cl)cc2)cc1C(=O)NCCC1CCN(CCCCCNC(=O)/C=C/c2ccc(Cl)c(Cl)c2)CC1	-0.57	-1.53	-2.41
CN(C)Cc1ccc(-c2ccc3c(Nc4ccc(Oc5ccccn5)cc4)ccnc3c2)o1	0.08	4.31	2.19
CNC(=O)c1ccccc1Nc1nc(Nc2ccc(C(=O)O)cc2)ncc1Cl	-1.75	1.77	1.39
Cc1cnc(C[S+]([O-])c2nc3cc(C(F)(F)F)ccc3[nH]2)cc1OCc1ccccc1 (stereo not drawn)	3.56	4.95	2.76
O=C(Nc1cccc(C(F)(F)F)c1)c1cccc(S(=O)(=O)NCC2CCCN(Cc3ccccc3)C2)c1 (stereo not drawn)	1.71	1.75	1.71
CCCC(C)NC(=O)[C@H](Cc1ccccc1)NC(=O)c1ccc(O)c(-c2ccc(OC)cc2)c1 (stereo partly drawn)	4.38	3.09	3.9
COc1nc2c(CCN3CCC(NCc4ccc5c(n4)NC(=O)CO5)CC3)c(Cl)cnc2cc1F	7.62	8.51	7.05
N#Cc1ccc(NC(=O)N2CCCN(CCCCCNC(=O)/C=C/c3ccc(Cl)c(Cl)c3)CC2)cc1	1.89	1.77	5.16
O=C(NCCCCN1CCN(c2nsc3ccccc23)CC1)c1ccccc1C(=O)NCCCCN1CCN(c2nsc3ccccc23)CC1	2.17	-0.52	-0.08
N=c1[nH]c2cccc3ccc4cccc1c4c32	9.96	9.29	7.95
CC(=O)Oc1c(C(=O)C2CCC(C(C)(C)C)CC2)c(OC(C)=O)c2ccccc2c1OC(C)=O (stereo not drawn)	8.82	11.5	7.73
N#Cc1ccc2c(c1)CCN(CCC1CCC(NC(=O)Nc3ccncc3)CC1)C2 (stereo not drawn)	5.14	3.65	5.01

SMILES	inhibition [1] [%]	inhibition [2] [%]	inhibition [3] [%]
COc1ccc(C(=O)N2CCC3(CC2)C(=O)N(CC(=O)NCC2CCCCC2)CN3c2ccccc2)c(OC)c1	5.13	7.03	3.99
CCCc1ccc(-c2csc(NC(=O)c3ccc([N+](=O)[O-])o3)n2)cc1	78.4	77.8	37.8
CCN(CC)CCCNc1ncc2c(-c3ccc(NC(=O)Nc4cc(C(F)(F)F)ccc4F)cc3)nn(C)c2n1	4.51	4.18	4.62
CC(C)C[C@H](NC(=O)c1ccc(OCCN2CCOCC2)cc1)C(=O)N[C@H](/C=N/N1CCN(C)C1=O)CCc1ccccc1	3.09	5.16	3.85
c1cc(COc2ccc(C3=NCCN3)cc2)nc(COc2ccc(C3=NCCN3)cc2)c1	4.95	5.66	-0.59
c1cc(CNC2Cc3ccc(-c4cccs4)cc3C2)cc(-n2ccnc2)c1 (stereo not drawn)	3.39	0.43	1.86
C=CCOC(=O)N1CCC(CNCc2ccc(-c3cccc(-c4nc5cc(F)ccc5[nH]4)c3)cc2)C1 (stereo not drawn)	1.77	2.36	3.88
O=C(NC1CCN(Cc2ccccc2O)C1)c1cccc(C(F)(F)F)c1 (stereo not drawn)	0.25	0.49	-9.49
COc1c(C2CCN(CCN3CCC(NC(=O)c4ccc(-c5ccc(C(F)(F)F)cc5)cc4)CC3)CC2)ccc2c1CCCC2	0.78	1.26	0.67
COc1ccc2nc(SC(C)C(=O)c3c[nH]c4ccccc34)[nH]c2c1 (stereo not drawn)	2.5	0.87	2.35
Cc1ccc(C)c(NC(=O)Nc2ccc(Nc3nc(C)cc(N4CCOCC4)n3)cc2)c1	1.4	0.2	-5.61
CC12CCC(CN(CC(O)Cn3c4ccccc4c4cc(I)ccc43)C1)C2(C)C (stereo not drawn)	2.02	2.5	0.07
COc1cc2c(cc1OC)CC(NCc1ccc(-c3ccc4nc[nH]c4c3)cc1)C2	5.26	5.44	4.38
Cc1cccc2nc(-c3ccc(-c4ccc(NC(=O)NCc5ccccc5)cc4)s3)[nH]c12	3.85	4.61	1.02
Nc1c2ccccc2nc2ccc(-c3ccccc3)cc12	18.4	14.6	13.1
Cc1cc(NC2CCCC2)nc(Nc2ccccc2F)n1	11.8	4.74	2.95
COc1ccc(CNC2CCN(C)CC2)cc1-c1ccc(S(=O)(=O)NC2CCC2)c(C)c1	0	-0.22	-0.25
COc1ccc(Cl)cc1NC(=O)Nc1ccc2c(c1)CCN(C1CCC1)CC2	2.26	0.44	1.36

— ChEMBL document CHEMBL3433997, “St. Jude Leishmania screening dataset” (2016)
